Assay [1] concerns the target Tyrosine-protein kinase Fyn (Homo sapiens) (UniProt P06241). To be noted: at 1 µM.
Assay [2] has as its target Tyrosine-protein kinase HCK (Homo sapiens) (UniProt P08631). To be noted: at 0.1 µM.
For assay [3] the target is unchanged. To be noted: at 1 µM.
The target in assay [4] is Insulin-like growth factor 1 receptor (Homo sapiens) (UniProt P08069). To be noted: at 1 µM.
Assay [5] addresses Insulin receptor (Homo sapiens) (UniProt P06213). To be noted: at 0.1 µM.
For assay [6] the target is unchanged. To be noted: at 1 µM.
The target in assay [7] is Insulin receptor-related protein (Homo sapiens) (UniProt P14616). To be noted: at 0.1 µM.
Sequence of Insulin receptor-related protein (Homo sapiens) (P14616 27-742 limits assumed): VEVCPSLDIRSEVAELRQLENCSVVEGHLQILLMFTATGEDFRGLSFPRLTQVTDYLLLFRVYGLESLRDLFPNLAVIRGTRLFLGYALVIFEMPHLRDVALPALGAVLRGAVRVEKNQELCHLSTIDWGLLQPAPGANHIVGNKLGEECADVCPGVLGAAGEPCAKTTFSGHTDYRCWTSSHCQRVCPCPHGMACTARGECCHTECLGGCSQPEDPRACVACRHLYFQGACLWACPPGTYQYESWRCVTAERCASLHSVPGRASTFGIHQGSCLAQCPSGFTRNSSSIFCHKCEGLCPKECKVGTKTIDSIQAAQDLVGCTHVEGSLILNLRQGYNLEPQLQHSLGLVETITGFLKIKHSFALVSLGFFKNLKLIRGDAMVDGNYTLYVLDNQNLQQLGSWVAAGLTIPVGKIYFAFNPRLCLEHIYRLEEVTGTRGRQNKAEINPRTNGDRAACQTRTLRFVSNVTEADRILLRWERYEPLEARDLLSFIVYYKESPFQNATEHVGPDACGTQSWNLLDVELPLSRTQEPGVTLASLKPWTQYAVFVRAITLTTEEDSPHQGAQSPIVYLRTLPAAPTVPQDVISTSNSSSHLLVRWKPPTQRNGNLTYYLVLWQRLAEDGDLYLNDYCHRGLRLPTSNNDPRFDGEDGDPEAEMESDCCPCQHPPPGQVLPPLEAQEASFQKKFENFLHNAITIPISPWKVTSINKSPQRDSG
Sequence of Insulin receptor-related protein (Homo sapiens) (P14616 747-1297 limits assumed): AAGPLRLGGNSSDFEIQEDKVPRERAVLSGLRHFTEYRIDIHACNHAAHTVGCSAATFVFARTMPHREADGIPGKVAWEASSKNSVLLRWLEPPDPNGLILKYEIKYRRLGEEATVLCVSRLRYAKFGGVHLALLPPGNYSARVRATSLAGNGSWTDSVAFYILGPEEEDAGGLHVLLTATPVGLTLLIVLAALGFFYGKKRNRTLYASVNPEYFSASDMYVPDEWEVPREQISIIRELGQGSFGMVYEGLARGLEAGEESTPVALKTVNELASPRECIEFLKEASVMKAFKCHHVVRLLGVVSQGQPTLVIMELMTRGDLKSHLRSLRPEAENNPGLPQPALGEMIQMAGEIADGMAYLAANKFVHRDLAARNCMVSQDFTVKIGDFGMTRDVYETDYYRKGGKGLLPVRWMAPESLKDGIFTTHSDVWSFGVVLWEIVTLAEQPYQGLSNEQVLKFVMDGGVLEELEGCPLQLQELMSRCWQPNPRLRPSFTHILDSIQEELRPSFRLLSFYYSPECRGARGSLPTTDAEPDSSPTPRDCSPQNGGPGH
The target is the same in assay [8]. To be noted: at 1 µM.
In assay [9] the target is T1, Tyrosine-protein kinase ITK/TSK (Homo sapiens) (UniProt Q08881).
T1 sequence (whole entry): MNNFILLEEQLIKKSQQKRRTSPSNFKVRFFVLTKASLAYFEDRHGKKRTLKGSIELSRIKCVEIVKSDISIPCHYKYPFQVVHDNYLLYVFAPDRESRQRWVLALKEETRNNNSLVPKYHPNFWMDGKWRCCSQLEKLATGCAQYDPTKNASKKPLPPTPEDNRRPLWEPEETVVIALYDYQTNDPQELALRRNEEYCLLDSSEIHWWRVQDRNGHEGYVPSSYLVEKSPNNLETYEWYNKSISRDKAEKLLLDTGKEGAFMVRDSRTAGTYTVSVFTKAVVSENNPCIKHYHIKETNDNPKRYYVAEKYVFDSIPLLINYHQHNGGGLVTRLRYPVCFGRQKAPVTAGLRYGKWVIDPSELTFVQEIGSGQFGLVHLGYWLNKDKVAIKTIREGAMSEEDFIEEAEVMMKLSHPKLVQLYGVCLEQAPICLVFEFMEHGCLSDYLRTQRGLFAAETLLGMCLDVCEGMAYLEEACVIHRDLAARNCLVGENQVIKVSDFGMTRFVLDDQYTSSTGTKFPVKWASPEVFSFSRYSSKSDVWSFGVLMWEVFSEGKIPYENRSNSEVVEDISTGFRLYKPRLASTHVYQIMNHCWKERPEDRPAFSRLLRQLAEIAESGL
To be noted: at 0.1 µM.

Assay [10] has as its target T1, Tyrosine-protein kinase ITK/TSK (Homo sapiens). To be noted: at 1 µM.
Assay [11] concerns the target Tyrosine-protein kinase JAK1 (Homo sapiens) (UniProt P23458). To be noted: at 0.1 µM.
Assay [12] shares this target. To be noted: at 1 µM.
Assay [13] has as its target Tyrosine-protein kinase JAK2 (Homo sapiens) (UniProt O60674). To be noted: at 0.1 µM.
Assay [14] has the same target. To be noted: at 1 µM.
Assay [15] addresses T2, Tyrosine-protein kinase JAK3 (Homo sapiens) (UniProt P52333).
T2 sequence (whole entry): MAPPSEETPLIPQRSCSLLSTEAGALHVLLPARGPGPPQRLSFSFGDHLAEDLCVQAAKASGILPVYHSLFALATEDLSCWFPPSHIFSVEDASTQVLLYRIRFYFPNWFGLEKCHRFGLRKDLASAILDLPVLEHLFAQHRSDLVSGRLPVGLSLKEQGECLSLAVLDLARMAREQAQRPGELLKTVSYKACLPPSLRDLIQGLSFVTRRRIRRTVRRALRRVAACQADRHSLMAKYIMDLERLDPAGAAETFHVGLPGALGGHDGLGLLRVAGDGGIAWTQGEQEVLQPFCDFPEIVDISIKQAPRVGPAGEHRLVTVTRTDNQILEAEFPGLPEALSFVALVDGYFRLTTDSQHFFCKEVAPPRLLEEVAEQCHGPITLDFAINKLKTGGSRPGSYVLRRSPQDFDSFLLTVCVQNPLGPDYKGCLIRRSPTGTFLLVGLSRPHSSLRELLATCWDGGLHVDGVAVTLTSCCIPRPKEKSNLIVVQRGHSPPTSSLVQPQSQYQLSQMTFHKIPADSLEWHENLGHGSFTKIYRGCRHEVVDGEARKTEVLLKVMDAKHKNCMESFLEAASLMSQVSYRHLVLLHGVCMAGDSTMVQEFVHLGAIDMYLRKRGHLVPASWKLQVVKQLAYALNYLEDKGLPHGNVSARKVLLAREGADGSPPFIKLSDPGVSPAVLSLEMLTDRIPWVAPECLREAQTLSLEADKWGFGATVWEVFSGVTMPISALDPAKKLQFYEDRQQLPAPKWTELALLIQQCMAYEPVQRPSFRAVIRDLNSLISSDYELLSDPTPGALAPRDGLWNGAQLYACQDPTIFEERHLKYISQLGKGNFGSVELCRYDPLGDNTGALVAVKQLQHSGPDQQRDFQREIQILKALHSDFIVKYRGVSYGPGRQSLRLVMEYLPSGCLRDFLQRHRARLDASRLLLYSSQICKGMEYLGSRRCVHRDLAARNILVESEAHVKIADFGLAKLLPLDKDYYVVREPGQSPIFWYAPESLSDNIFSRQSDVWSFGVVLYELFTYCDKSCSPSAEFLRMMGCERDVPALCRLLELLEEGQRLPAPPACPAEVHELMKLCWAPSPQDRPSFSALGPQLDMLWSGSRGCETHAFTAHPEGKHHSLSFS
To be noted: at 0.1 µM.

Assay [16] deals with T2, Tyrosine-protein kinase JAK3 (Homo sapiens). To be noted: at 1 µM.
Assay [17] deals with Vascular endothelial growth factor receptor 2 (Homo sapiens) (UniProt P35968). To be noted: at 0.1 µM.
Sequence of Vascular endothelial growth factor receptor 2 (Homo sapiens) (P35968 whole entry): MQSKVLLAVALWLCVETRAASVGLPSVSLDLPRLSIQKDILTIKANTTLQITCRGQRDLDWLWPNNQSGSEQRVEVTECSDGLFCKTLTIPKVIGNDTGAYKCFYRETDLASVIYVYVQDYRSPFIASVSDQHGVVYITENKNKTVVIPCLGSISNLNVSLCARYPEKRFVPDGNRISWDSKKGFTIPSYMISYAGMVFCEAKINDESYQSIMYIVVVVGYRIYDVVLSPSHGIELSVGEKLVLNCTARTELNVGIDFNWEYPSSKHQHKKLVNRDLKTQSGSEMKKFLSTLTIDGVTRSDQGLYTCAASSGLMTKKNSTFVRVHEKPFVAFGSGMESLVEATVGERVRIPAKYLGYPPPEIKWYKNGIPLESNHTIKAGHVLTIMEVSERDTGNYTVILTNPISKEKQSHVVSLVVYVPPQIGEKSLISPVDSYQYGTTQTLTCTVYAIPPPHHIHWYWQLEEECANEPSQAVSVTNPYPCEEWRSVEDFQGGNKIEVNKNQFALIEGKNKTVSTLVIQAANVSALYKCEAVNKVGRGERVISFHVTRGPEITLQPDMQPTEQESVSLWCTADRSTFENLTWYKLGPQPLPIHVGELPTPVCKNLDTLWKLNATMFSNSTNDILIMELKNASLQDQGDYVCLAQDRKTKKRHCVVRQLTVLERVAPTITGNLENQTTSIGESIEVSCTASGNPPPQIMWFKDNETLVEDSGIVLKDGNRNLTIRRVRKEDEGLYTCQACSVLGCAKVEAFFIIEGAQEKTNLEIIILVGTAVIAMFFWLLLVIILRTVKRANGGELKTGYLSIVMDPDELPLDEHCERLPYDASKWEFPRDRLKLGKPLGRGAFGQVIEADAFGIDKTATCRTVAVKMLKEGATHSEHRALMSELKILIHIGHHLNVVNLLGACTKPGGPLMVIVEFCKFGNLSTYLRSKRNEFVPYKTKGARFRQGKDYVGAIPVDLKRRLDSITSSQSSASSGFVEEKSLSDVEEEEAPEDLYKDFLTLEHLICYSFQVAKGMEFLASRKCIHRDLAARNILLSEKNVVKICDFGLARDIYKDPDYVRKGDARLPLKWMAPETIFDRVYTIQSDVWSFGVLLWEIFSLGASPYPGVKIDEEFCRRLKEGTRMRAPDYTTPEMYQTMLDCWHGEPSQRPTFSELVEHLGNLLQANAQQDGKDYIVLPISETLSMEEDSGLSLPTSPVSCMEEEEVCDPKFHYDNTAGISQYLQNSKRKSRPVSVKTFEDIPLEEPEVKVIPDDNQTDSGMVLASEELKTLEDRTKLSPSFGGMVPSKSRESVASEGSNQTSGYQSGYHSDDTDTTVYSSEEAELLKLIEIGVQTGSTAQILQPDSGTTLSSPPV
Assay [18] has the same target. To be noted: at 1 µM.
Assay [19] addresses Mast/stem cell growth factor receptor Kit (Homo sapiens) (UniProt P10721). To be noted: at 0.1 µM.
In assay [20] the target is Insulin-like growth factor 1 receptor (Homo sapiens) (UniProt P08069). To be noted: at 0.1 µM.

Sequence of Tyrosine-protein kinase Fyn (Homo sapiens) (P06241 2-537 limits assumed): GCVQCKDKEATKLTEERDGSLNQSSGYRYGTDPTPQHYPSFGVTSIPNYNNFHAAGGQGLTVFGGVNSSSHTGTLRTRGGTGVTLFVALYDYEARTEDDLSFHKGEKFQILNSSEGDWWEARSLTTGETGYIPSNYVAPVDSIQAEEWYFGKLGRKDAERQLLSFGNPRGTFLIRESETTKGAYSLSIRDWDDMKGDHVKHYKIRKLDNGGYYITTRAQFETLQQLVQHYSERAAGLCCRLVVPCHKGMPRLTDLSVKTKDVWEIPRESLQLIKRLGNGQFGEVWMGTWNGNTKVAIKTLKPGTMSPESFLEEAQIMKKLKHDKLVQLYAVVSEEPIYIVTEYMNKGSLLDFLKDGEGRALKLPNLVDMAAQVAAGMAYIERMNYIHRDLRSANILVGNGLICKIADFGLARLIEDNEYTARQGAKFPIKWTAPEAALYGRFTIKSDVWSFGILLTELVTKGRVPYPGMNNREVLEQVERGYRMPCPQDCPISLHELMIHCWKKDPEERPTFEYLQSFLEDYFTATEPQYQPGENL
Sequence of Tyrosine-protein kinase JAK2 (Homo sapiens) (O60674 whole entry): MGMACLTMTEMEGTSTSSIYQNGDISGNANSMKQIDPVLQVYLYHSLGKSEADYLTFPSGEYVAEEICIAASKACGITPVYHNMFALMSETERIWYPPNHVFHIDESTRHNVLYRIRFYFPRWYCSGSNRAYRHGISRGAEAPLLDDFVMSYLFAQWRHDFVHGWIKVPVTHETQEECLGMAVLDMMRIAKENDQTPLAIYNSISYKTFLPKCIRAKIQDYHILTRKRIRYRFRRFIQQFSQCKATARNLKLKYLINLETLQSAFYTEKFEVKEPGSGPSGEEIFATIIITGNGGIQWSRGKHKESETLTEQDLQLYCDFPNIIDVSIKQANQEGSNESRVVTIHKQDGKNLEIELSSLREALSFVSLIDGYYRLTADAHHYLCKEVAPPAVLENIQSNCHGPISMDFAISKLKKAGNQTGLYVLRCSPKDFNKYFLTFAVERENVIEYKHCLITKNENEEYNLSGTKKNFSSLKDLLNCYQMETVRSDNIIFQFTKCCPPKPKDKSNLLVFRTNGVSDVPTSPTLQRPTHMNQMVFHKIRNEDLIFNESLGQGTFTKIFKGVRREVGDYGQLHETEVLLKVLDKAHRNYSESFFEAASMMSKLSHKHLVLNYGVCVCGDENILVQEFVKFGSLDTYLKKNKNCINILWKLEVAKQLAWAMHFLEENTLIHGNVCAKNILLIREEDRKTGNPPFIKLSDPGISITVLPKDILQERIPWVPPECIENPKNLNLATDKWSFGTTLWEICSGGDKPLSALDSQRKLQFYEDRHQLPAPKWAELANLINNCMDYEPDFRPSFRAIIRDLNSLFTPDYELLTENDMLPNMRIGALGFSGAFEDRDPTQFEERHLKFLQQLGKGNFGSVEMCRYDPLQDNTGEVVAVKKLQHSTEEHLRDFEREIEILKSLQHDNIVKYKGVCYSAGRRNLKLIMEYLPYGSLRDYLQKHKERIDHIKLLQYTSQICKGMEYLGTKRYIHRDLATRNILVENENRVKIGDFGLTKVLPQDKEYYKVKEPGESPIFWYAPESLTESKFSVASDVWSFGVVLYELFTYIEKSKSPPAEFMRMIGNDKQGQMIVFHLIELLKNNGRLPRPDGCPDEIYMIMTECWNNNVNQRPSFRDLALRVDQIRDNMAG
Sequence of Tyrosine-protein kinase HCK (Homo sapiens) (P08631 2-526 limits assumed): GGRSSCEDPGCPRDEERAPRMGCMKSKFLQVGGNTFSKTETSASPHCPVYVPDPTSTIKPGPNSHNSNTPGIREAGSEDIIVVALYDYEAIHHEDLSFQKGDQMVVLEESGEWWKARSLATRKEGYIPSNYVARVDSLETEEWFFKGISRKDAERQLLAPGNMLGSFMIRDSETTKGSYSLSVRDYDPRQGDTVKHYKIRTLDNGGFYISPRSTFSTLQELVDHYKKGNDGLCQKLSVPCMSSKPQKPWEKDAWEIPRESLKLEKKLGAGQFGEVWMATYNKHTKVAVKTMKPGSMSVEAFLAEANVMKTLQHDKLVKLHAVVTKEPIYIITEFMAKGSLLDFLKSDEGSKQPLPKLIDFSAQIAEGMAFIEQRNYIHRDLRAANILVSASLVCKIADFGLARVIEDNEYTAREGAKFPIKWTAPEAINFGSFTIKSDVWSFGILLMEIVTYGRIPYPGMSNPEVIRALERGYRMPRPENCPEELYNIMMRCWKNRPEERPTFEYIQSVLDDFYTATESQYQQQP

For the compound `CS(=O)(=O)CCN(CC#N)Cc1ccc(-c2ccc3ncnc(Nc4ccc(OCc5cccc(F)c5)c(Cl)c4)c3c2)o1`, the inhibition in assay [1] is -3.53%; in assay [2], 2.47%; in assay [3], 3.04%; in assay [4] it was -4.22%; in assay [5], 4.4%; in assay [6], 2.93%. Besides, the inhibition is -0.19% in assay [7]; 0.84% in assay [8]; -2.61% in assay [9]; -3.44% in assay [10]; 0.62% in [11]; 1.2% in assay [12]. The inhibition in assay [13] is 1.36%; in assay [14], 1.26%; in assay [15] it was -5.68%; in assay [16], -5.16%; in assay [17], 4.09%; in assay [18], 7.7%. Moreover, the inhibition in [19] was -0.23%.

Turning to `CCn1c(-c2nonc2N)nc2c(C#CC(C)(C)O)nc(CN3CCCC3)cc21`, the inhibition in assay [1] was 3.44%; in [2], -1.79%; in assay [3], 2.1%; in assay [20], -0.3%; in assay [4] it was -1.42%; in assay [5] it was 0.13%. The inhibition was -0.45% in [6]; -1.19% in assay [7]; -0.92% in assay [8]; 0.22% in assay [9]; 0.72% in assay [10]; 1.82% in [11]. Also, the inhibition is 3.25% in assay [12]; 0.37% in [13]; -0.34% in [14]; 0.46% in assay [15]; 1.49% in [16]; 5.26% in [17]. Moreover, the inhibition in assay [18] was 20.1%; in assay [19], -3.09%.

Turning to `CC(=O)Nc1cccc(C#Cc2cncnc2Nc2ccc(OCc3cccc(F)c3)c(Cl)c2)n1`, the inhibition was 2.69% in assay [1]; -0.02% in assay [2]; 2.4% in assay [3]; -4.35% in assay [20]; -3.59% in [4]; -4.01% in assay [5]. In addition, the inhibition was -3.08% in assay [6]; -1.19% in assay [7]; 0% in [8]; -0.1% in [9]; 0.33% in assay [10]; 3.25% in assay [11]. The inhibition is 14.8% in assay [12]; -1.97% in assay [13]; -0.27% in assay [14]; 2.07% in [15]; 2.66% in assay [16]; -2.26% in assay [17]. The inhibition in assay [18] was 2.74%; in assay [19], -0.74%.

As for `Nc1nc(-c2ccc3c(c2)C(=Cc2cc(Br)c(O)c(Br)c2)C(=O)N3)cs1`, the inhibition in [1] is 8.82%; in [2], -1.41%; in assay [3], 7.14%; in [20], -1.89%; in assay [4], 0.82%; in [6] it was 1.87%. In addition, the inhibition in assay [7] was -3.05%; in assay [8], -2.21%; in assay [9], 0.01%; in assay [10], 1.31%; in assay [11], 0.76%; in assay [12], -0.48%. The inhibition in assay [13] is -0.72%; in assay [14] it was -1.87%; in assay [15], 1.19%; in [16], 2.02%; in assay [17], 1.8%; in assay [18], 11.3%. Moreover, the inhibition in assay [19] is -0.22%.

Turning to `COc1ccc(-c2nn3ncccc3c2-c2ccnc(Nc3ccc(Cl)c(C(F)(F)F)c3)n2)cc1`, the inhibition in assay [1] was 6.37%; in assay [2] it was 1.57%; in assay [3], 4.58%; in assay [20], 0.1%; in assay [4] it was -0.08%; in [5], 3.14%. The inhibition in [6] is 2.37%; in [7], -1.6%; in assay [8], 1.11%; in assay [9] it was 0.94%; in assay [10] it was 0.32%; in [11], 1.77%. Also, the inhibition in assay [12] was 10.6%; in assay [13] it was -0.46%; in assay [14], -0.98%; in [15] it was -0.77%; in assay [16], -0.67%; in assay [17], 1.69%. Besides, the inhibition in assay [18] is 4.52%; in assay [19], 1.4%.

Consider `COc1ccc(-c2coc3ncnc(N)c23)cc1`, for which the inhibition was 2.02% in assay [1]; 5.63% in [2]; 8.51% in [3]; 1.64% in assay [20]; 2.38% in [4]; 5.22% in assay [5]. For the same compound, the inhibition was found to be 6.33% in [6]; 1.82% in assay [7]; 1.27% in assay [8]; 1.41% in assay [9]; 1.48% in [10]; 0.98% in assay [11]. In addition, the inhibition is 2.67% in [12]; 1.71% in assay [13]; 2.08% in assay [14]; -1.56% in assay [15]; 2.35% in assay [16]; 6.15% in assay [17]. Also, the inhibition in assay [18] was found to be 9%; in [19], 5.17%.

On to `COc1cc(C=NNc2ncnc3c2cnn3-c2ccccc2)ccc1O`, for which the inhibition in assay [1] came to 47.5%; in assay [2], 8.92%; in assay [3], 41.6%; in [20], 1.72%; in assay [4], 3.81%; in assay [5], 3.42%. Besides, the inhibition in assay [6] came out at 2.58%; in [7], 3.25%; in assay [8] it was 2.41%; in [9], 1.47%; in assay [10] it was 4.53%; in [11] it was 2.76%. Further, the inhibition was 3.21% in [12]; 1.26% in assay [13]; 8.82% in [14]; -0.33% in [15]; 4.39% in [16]; 12.4% in assay [17]. The figures for the inhibition in [18] and in [19] were 49.6% and 15%, respectively.

In general, inhibition refers to the change of the read-out against control, counted positive when it falls.

The values above are taken from ChEMBL document CHEMBL1961873, “Compounds: GSK PKIS; Assays: Nanosyn kinase panel” (2012).
